Assay results from the supplement of paper PMC3334620.
The full ranking holds about 33,000 sequences; the median of “E-score (-0.5 to 0.5)” is about -0.054, and the highest 2% start at about 0.39. The sample as a whole holds a higher share of the highest values than the screen did.

biological target: Ylr278c (UniProt Q05854); test: PBM E-score (8-mer binding enrichment) (E-score (-0.5 to 0.5)); higher = stronger / more preferred TF binding; details: protein concentration: 200 nM; construct: GST-DNA-binding domain
UniProt Q05854, sequence (Q05854 whole entry, the tested form may be a part): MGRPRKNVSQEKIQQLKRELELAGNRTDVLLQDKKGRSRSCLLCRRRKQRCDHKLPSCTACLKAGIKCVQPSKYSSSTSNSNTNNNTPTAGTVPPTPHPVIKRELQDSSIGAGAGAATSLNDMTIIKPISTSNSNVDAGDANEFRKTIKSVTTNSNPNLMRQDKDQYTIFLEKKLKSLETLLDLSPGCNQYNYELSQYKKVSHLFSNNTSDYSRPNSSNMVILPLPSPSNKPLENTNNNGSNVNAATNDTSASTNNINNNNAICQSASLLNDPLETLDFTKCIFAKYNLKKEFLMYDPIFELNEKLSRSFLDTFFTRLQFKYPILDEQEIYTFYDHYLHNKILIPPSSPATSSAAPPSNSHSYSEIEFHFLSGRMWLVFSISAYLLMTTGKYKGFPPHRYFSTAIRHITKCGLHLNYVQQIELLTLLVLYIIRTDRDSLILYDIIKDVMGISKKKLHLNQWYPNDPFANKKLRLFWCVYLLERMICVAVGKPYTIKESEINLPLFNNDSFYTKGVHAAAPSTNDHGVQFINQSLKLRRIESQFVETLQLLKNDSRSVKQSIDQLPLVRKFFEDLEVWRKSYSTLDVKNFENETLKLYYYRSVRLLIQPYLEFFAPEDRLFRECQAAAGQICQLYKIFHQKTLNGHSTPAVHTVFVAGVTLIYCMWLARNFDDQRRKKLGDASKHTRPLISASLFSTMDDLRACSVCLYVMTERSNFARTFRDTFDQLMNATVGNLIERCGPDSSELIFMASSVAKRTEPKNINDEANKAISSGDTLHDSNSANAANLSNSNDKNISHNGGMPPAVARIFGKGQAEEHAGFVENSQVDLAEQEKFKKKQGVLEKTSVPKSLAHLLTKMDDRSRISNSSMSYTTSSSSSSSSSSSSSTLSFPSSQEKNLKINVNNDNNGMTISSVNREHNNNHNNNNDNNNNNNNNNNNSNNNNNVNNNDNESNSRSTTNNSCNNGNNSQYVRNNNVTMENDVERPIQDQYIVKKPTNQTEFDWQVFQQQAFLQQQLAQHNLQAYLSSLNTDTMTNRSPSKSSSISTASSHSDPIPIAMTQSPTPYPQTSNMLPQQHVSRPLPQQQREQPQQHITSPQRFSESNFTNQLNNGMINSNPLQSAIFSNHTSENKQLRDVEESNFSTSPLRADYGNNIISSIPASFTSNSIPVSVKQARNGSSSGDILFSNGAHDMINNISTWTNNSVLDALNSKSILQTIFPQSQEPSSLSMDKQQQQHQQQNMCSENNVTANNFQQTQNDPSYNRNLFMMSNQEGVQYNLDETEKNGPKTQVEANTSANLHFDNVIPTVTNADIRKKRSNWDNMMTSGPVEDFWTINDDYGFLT
Description: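 Universal 'all 10-mer' protein binding microarrays (Agilent AMADID 015681) probed with GST-tagged S. cerevisiae TFs (full-length or DBD) made by in vitro transcription/translation (PURExpress), about 100-200 nM. Bound TF was detected with fluorescent anti-GST. Each ungapped 8-mer (which stands for itself and its reverse complement) is scored by the PBM enrichment score (E-score), a modified Wilcoxon-Mann-Whitney statistic from -0.5 to +0.5, computed with the Universal PBM Analysis Suite. Scale: above 0.35 generally sequence-specific binding.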

Row | Sequence | PBM E-score
1 | GCTTCTAC | -0.123
2 | GATTATGA | -0.0204
3 | CTGCCGGA | 0.355
4 | GCCTCGGA | 0.352
5 | GACGCTGA | -0.214
6 | AGGCCTAC | -0.167
7 | GTCCGAAA | 0.426
8 | ATATTCCA | 0.0484
9 | CTTCGGTA | 0.0846
10 | CCGATCGA | 0.226
11 | CCTCCTGC | -0.182
12 | GCCTCCGC | 0.361
13 | CTGAGCAG | -0.238
14 | CACGGAAA | 0.328
15 | GAGCCTCA | -0.171
16 | CAATCGGC | 0.129
17 | CTGACTTC | 0.088
18 | AAGCTCCT | -0.0423
19 | ACTACGCT | -0.0389
20 | AGAGGTGC | 0.0557
21 | GACTTTAA | -0.0643
22 | TCCGAAGA | 0.433
23 | CAAGCTGC | -0.103
24 | GACCGGTC | 0.397
25 | ACCGGCAA | 0.285
26 | AACCCTAA | -0.0663

Row | Sequence | PBM E-score
27 | CGGACATA | 0.454
28 | TATTCCCA | 0.138
29 | CGGAGACC | 0.406
30 | CCGGATTA | 0.455
31 | CTCCGTGA | 0.425
32 | TATCCTCA | -0.0486
33 | AGCTCCAA | -0.207
34 | GCGTTCGA | -0.11
35 | AGGAATCA | -0.0846
36 | AGACAGTC | -0.129
37 | GACAAGCC | -0.0446
38 | ACACCCCG | 0.241
39 | ACCGGTAA | 0.297
40 | AACCGGAC | 0.414
41 | ACGGGACC | 0.0315
42 | CTGATCTC | -0.0675
43 | GGGAGAAA | 0.0906
44 | CAATCCGA | 0.251
45 | CGGCGTTA | 0.405
46 | CATCACGC | 0.0744
47 | TACGCATA | -0.0249
48 | ATTGTCCA | -0.113
49 | GCGGAACA | 0.344
50 | ACGTGGAT | -0.233
51 | CATTTCCG | 0.406
52 | GCTCGGAC | 0.382

Row | Sequence | PBM E-score
53 | GGCGGAGA | 0.444
54 | GAGGAGCC | -0.0931
55 | CTGAGAAG | -0.149
56 | ACCGGAAG | 0.388
57 | CGCGGATC | 0.272
58 | CGCCTCCA | 0.0143
59 | AGGACGTC | 0.0253
60 | CGGTCCGA | 0.455
61 | CGTGCATC | -0.152
62 | CAGAGTCC | 0.0837
63 | ACATCCGT | 0.162
64 | ACTTCCGC | 0.342
65 | CTGAAATC | 0.0679
66 | AAACCCCG | 0.449
67 | TCTCGAAA | -0.21
68 | GCTCCGAA | 0.464
69 | CGCCGTAG | 0.193
70 | TGCGGACA | 0.356
71 | CACACCCA | -0.107
72 | AATTCCGA | 0.48
73 | ATAGTGTA | -0.188
74 | CACCTCCC | -0.129
75 | CCGGAAGG | 0.387
76 | AAATGCCA | -0.131
77 | CTTCGGAC | 0.399
78 | ACTTCCGA | 0.378

Row | Sequence | PBM E-score
79 | CCATCGGA | 0.415
80 | ACTCCTGA | 0.0258
81 | GCGGCGCC | 0.289
82 | CCTCGGAG | 0.456
83 | CGCGGACA | 0.345
84 | GACGGAAA | 0.35
85 | CCGCGGAA | 0.414
86 | CGGATTAA | 0.39
87 | CTTTGGTA | -0.0286
88 | ACACGGAG | 0.419
89 | TTAAAAAA | -0.12
90 | CGCAACAC | 0.111
91 | CATCGGCG | 0.304
92 | GAGTCGAC | 0.00525
93 | CACCTAAG | -0.134
94 | CAGGAGGA | -0.219
95 | AGTTGCCG | 0.171
96 | AGATCGCC | -0.00696
97 | ATAAGTTA | -0.103
98 | AAGGAGCA | -0.0618
99 | AACGGATA | 0.292
100 | GCACTCGC | 0.0715
101 | ACCGAAGA | 0.183
102 | GGATCGTA | -0.00905
103 | GCGTCGGA | 0.438
104 | TCCGGACA | 0.456

Row | Sequence | PBM E-score
105 | AGGAGTTC | 0.109
106 | CGTGGTAG | -0.0716
107 | ACCAGGAT | -0.0342
108 | TCGGACGA | 0.271
109 | ATGCCCCA | -0.0328
110 | GGGAGCTA | -0.0279
111 | CTCTCCAA | 0.0897
112 | ACAGACTC | -0.109
113 | GCCGCAGA | 0.143
114 | GAGTCGGA | 0.387
115 | TGGGAGAA | -0.208
116 | CTGAACTC | -0.141
117 | ATCCGTAC | 0.112
118 | TACCCGTA | -0.0475
119 | CTTCCGCC | 0.343
120 | GACAGGTA | -0.0451
121 | GCGATCCC | 0.0902
122 | CCGTCGGA | 0.415
123 | GTAAACAA | -0.0542
124 | AGGAGTCA | -0.121
125 | GCCCGGGC | 0.356
126 | CAAAGCTA | -0.093
127 | AACCTAGG | -0.102
128 | CCCCGGGC | 0.342
129 | ATCCGTTC | 0.183
130 | GGCGTGTA | -0.155

Row | Sequence | PBM E-score
131 | AACCTTCA | -0.245
132 | AGTCGGAT | 0.282
133 | GCGCGCTA | 0.0544
134 | ACTGGACA | -0.189
135 | AGGGATTC | -0.0988
136 | AAGTAGGA | -0.313
137 | CCCTCCCA | 0.0446
138 | ACAAAAGG | 0.0804
139 | GCGCCGTA | 0.231
140 | AACTCCGA | 0.496
141 | ACGCGAGA | -0.171
142 | CTATCGTA | -0.18
143 | ACCTCCTA | -0.101
144 | TACGCGGA | 0.309
145 | CTTCGGCA | 0.274
146 | AATTCCCT | -0.103
147 | CGGAGATA | 0.483
148 | CTGCGGAC | 0.221
149 | AACCGGCG | 0.361
150 | GTGCGGAA | 0.265
151 | AATCTCCG | 0.484
152 | AAACGCCG | 0.412
153 | CATCTAAC | -0.0951
154 | CTCCGAAA | 0.477
155 | ACGATCGG | 0.334
156 | CCGTCGTA | 0.0447

Row | Sequence | PBM E-score
157 | ACCGGGAA | 0.352
158 | AACCAGGG | -0.155
159 | CACGTCAA | -0.202
160 | GTCGGAAC | 0.413
161 | CGACTTAG | -0.168
162 | GTGGCCCA | -0.196
163 | CCGCCCCG | 0.42
164 | CGGAGCCC | 0.37
165 | GGAGTTAC | 0.399
166 | CATGTTGA | -0.0612
167 | ACTCCTGG | -0.0351
168 | TAGTCGGA | 0.414
169 | GCGCCGGA | 0.432
170 | CGGACTAA | 0.423
171 | AGAAAGAT | -0.103
172 | AACGCCGA | 0.433
173 | ATTTTGGA | 0.168
174 | AAACCGGA | 0.438
175 | AAATTCCC | 0.254
176 | GTCTCCGA | 0.417
